Laboratory results as given in PubChem BioAssay (NCATS).
Records with an inconclusive call do not appear. Activity calls are given as the source filed them. The call rests on the fitted dose curve; in most records, active means well fitted curve in the direction sought with a large enough effect; inconclusive means small, poorly fitted or top-dose-only effect, or another doubt; inactive means no such curve, though single readings can be large; an effect the other way counts as inactive or inconclusive.

Experiments:
[1] = qHTS to identify inhibitors of the type 1 interferon - major histocompatibility complex class I in skeletal muscle: primary screen against the NCATS Pharmaceutical Collection (AID 1347407);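 further: luminescence of HiBiT knocked into endogenous HLA-B as interferon-induced MHC class I level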
Summary of the method: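 Compounds […] were added to CRISPR-engineered HLA-B-HiBiT C25cl48 human myoblasts with 4.0 ng/ml IFN-beta. After 24 hrs at 37 C, cells were lysed and HiBiT luminescence measured.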

[2] = target: Protein phosphatase 1D (Homo sapiens) (UniProt O15297); assay: RapidFire Mass Spectrometry qHTS Assay for Modulators of WT P53-Induced Phosphatase 1 (WIP1) (AID 1347424);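 further: amount of dephosphorylated VEPPL-S-QETFS peptide product formed by WIP1; series mostly up to about 63 µM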
Summary of the method: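 10 nM WIP1 preincubated with compounds 1 hr at room temperature in pH 7.5 Tris buffer with 30 mM MgCl2, 1 mM TCEP; 2 uM VEPPL-pS-QETFS phosphopeptide for 5 min, formic acid quench; dephosphorylated product quantified by RapidFire MS against labelled standard.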

[3] = target: Protein phosphatase 1D (Homo sapiens) (UniProt O15297); assay: Rhodamine-PBP qHTS Assay for Modulators of WT P53-Induced Phosphatase 1 (WIP1) (AID 1347425)
Summary of the method: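 Read-out: Rhodamine-PBP fluorescence (ex 525/em 598 nm) for released Pi, read each minute for 11 min after adding 10 uM VEPPL-pS-QETFS; signal taken as f1 minus pre-substrate f0. Enzyme 5 nM WIP1 with 1 hr room-temperature compound preincubation.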

[4] = Primary qHTS for inhibitors of La Crosse Virus (LACV) - induced cell death in SH-SY5Y cells (AID 1508616);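 further: top concentration of the series differs between compounds; higher means more rescue of cells from virus-induced death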
Summary of the method: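 Luminescent ATP readout (ATPLite 1step, 5 min room temperature) measured rescue from LACV-induced death after 6 days of infection at 0.01 MOI; normalized to infected DMSO wells and uninfected DMSO wells.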

Measured: Potency

Sequence of Protein phosphatase 1D (Homo sapiens) (O15297 whole entry, looked up): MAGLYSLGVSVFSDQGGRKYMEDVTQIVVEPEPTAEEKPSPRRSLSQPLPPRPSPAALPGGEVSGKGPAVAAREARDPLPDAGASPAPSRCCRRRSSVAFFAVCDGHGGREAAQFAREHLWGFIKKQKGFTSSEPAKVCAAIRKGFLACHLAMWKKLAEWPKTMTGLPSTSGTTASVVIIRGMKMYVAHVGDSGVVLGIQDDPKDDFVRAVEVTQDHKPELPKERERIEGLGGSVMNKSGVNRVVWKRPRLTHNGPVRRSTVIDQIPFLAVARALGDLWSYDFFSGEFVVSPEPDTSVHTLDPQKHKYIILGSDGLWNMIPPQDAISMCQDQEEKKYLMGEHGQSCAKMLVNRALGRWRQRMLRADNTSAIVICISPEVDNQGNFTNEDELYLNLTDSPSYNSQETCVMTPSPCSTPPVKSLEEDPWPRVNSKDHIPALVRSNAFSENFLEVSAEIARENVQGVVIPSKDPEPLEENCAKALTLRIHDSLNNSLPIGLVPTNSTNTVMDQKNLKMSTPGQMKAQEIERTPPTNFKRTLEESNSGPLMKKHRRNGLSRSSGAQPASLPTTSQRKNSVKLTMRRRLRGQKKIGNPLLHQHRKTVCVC

O=C(O)CCC(=O)Nc1ccc(S(=O)(=O)Nc2nccs2)cc1
inactive: all assays above

CC[C@]12CCCN3CCc4c(n(c5ccccc45)C(=O)C1)[C@@H]32
inactive: all assays above

CC[N+](C)(CC)CCOC(=O)C(O)(c1ccccc1)C1CCCCC1 (stereo unspecified)
inactive: all assays above

CCOc1ccc(NC(C)=O)cc1
inactive: all assays above

CC(C)(C)CC(C)(C)c1ccc(O)c(-n2nc3ccccc3n2)c1
inactive: all assays above

CC(=O)Nc1ccc(CC(=O)O)cc1
inactive: all assays above

CCCCCCCCCCCCCC(=O)OC(C)C
inactive: all assays above

OC1C(O)C(O)C(O)C(O)C1O (stereo unspecified)
inactive: all assays above

CCCCCCCCCCCCCCC[C@H](O)[C@@H](N)CO
inactive: all assays above

CCCCNc1ccc(C(=O)OCCOCCOCCOCCOCCOCCOCCOCCOCCOC)cc1
inactive: all assays above

CN(Cc1ccc(C(C)(C)C)cc1)Cc1cccc2ccccc12
inactive: all assays above

NS(=O)(=O)c1ccc(Cl)c(S(N)(=O)=O)c1
inactive: all assays above

COc1ccc(/C=N/NC(=O)c2ccncc2)cc1OC
inactive: all assays above

C[N+]1(CC2COC(c3ccccc3)(C3CCCCC3)O2)CCCCC1 (stereo unspecified)
inactive: all assays above
